Assay outcomes (PubChem BioAssay)
DT40 TDP1 CPT = growth inhibition of DT40 Tdp1-/-;hTDP1 cells with camptothecin (screen for TDP1 inhibitors); chicken DT40 Tdp1-/-;hTDP1 cells + 20 nM CPT, ATP luminescence, 48 h; Potency, µM (series often up to 46.2 µM), for the others: at the top dose activity change, negative = growth inhibition, hits mostly inhibitors; actives 12% (n = 420,000); AID 686979; further: potency means the concentration at half of the fitted maximal effect; nearly all actives have a fitted effect of over 55% in size
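Chicken DT40 Tdp1-/- cells stably complemented with human TDP1 were seeded at 400 cells/well in medium containing 20 nM camptothecin, exposed to pin-transferred compounds, and grown at 37 °C for at least 48 hr. Viability was read as ATP luminescence.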
HT1080NT lethal = kills 2HG-producing HT-1080-NT fibrosarcoma cells; HT-1080-NT fibrosarcoma viability, CellTiter-Glo ATP luminescence, 48 h; Potency, µM (highest dose often 46.1 µM), for the others: top-dose activity, negative = less viability, actives largely listed as cytotoxic; actives 1.6% (n = 360,000);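 further: NT is the 2HG producing partner of a matched IDH1 knockdown line; potency means the concentration at half of the fitted maximal effect; 0% = DMSO-treated cells and -100% = media-only wells without cells; nearly all actives have a fitted effect of over 55% in size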
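HT-1080-NT; 750 cells/well; 5% FBS RPMI; 48 h compound, 37 degrees C; CellTiter-Glo luminescence; curve fitting and curve-class assignment.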
IL-1B inflam inh = inhibitors of inflammasome signaling (IL-1 beta secretion); actives 4.7% (n = 360,000); THP-1 LPS/ATP IL-1B secretion, AlphaLISA, 16 h; stronger effect = lower value; activity change, % at 57.5 µM; in the data active means activity change below about -50%; inconclusive means mostly about -30% to -49%
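Secreted IL-1B measured by AlphaLISA bead assay after 16 h compound exposure of THP-1 cells; compounds (final up to 57.5 uM) added 1 h before LPS (250 ng/mL) and ATP (1.25 mM) stimulation; lower signal means less secretion.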
DT40 TDP1 no CPT = qHTS for Inhibitors of human tyrosyl-DNA phosphodiesterase 1 (TDP1): qHTS in cells in absence of CPT; DT40 Tdp1-/- hTDP1 cells, no CPT, ATP luminescence, 48 h; Potency, µM (top dose mostly 46.2 µM), for the others: top-dose activity change, negative = growth inhibition, hits mostly inhibitors; actives 15% (n = 420,000); AID 686978, 2013; further: potency means the concentration at half of the fitted maximal effect; nearly all actives have a fitted effect of over 55% in size
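No-CPT arm: Tdp1-/-;hTDP1 DT40 cells (400/well) plus compounds, incubated ≥48 hr at 37 °C. Readout CellTiter-Glo luminescence.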
HT1080 IDH1KD tx = kills HT-1080 cells with IDH1 knockdown. HT-1080 IDH1 knockdown viability, ATP luminescence, 48 h. Potency, µM (top dose mostly 46.1 µM), for inactives: at the highest dose activity, negative = toxicity, hits mostly cytotoxic. actives 2% (n = 360,000);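 further: potency means the concentration at half of the fitted maximal effect; 0% = DMSO wells and -100% = cell-free medium wells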
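Luminescent ATP read-out (CellTiter-Glo, 10 min at room temperature) after 48 h compound exposure at 37 °C gave viability of IDH1-knockdown HT-1080 cells. Activity was normalised to DMSO and cell-free wells, then fitted as concentration-response curves.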
Starred values were filed as active, the others as inactive; u = inconclusive; x = no result shown. Most compounds without a hit are left out; they make up all but 19% or so of the library. Unless noted, the call rests on the fitted dose curve; in most records, active means well fitted curve in the direction sought with a large enough effect; inconclusive means small, poorly fitted or top-dose-only effect, or another doubt; inactive means no such curve, though single readings can be large; an effect the other way counts as inactive or inconclusive. Unless noted, on the % scale 0 is the no-effect control and ±100 the full control effect.

SMILES | DT40 TDP1 CPT | HT1080NT lethal | IL-1B inflam inh | DT40 TDP1 no CPT | HT1080 IDH1KD tx
O=C(COc1ccccc1Cl)Nc1ccc(N2CCN(C(=O)c3ccccc3)CC2)cc1 | 18.4µM* | -26.4% | -22.4 | 14.6µM* | u
C1=Cc2ccccc2/C1=C\c1cc[cH-]c1.[Fe+2].c1cc[cH-]c1 | 11.2µM* | x | x | u | x
Cc1noc2ncnc(N3CCN(c4ccc(F)cc4)CC3)c12 | u | 5.6% | 7.3 | 18.4µM* | -1.2%
CCOc1ccc(C(=O)NCCC2=CCCCC2)cc1OCC | -12.4% | 12.6% | 0.6 | -22.5% | 4.9%
O=C1ON=C(c2ccccc2)/C1=C/c1ccc(O)c(O)c1 | u | -7.0% | 0.3 | u | -17.9%
COc1ccc(Br)cc1/C=c1\sc2nc(-c3ccco3)nn2c1=O | u | 4.0% | -6.0 | u | 7.7%
CNc1c(Cl)cc(/C=C2\C=Cc3ccccc32)cc1Cl | -23.7% | x | x | -12.1% | x
Cc1cccc(C)c1OCC(=O)N(Cc1ccc(N(C)C)cc1)C1CCS(=O)(=O)C1 (stereo unspecified) | -29.0% | 2.4% | 0.0 | -25.2% | -8.3%
NS(=O)(=O)c1ccc(CNc2nc(-c3cccnc3)nc3ccccc23)cc1 | u | -6.8% | u | 14.6µM* | -8.9%
Cn1cc(S(=O)(=O)N2CCc3ccccc32)cc1C(=O)Nc1ccc(Cl)cc1 | 25.9µM* | -24.9% | -7.4 | 25.9µM* | -14.2%
CCCNC(=O)C1(C)CCN(CCC(=O)c2ccc(Br)cc2)C1 (stereo unspecified) | 2.59µM* | -20.4% | -13.8 | 3.26µM* | u
O=C(C=Cc1cccc(O)c1)c1ccccc1O | u | u | -93.1* | 14.6µM* | u
COc1cc(CNCCc2c[nH]c3ccccc23)ccc1OCc1ccccc1F | 18.4µM* | u | -56.7* | u | u
O=C(CSCC(=O)OCn1nnc2ccccc2c1=O)Nc1ccc(Cl)cc1 | 20.6µM* | 2.7% | 13.1 | u | -1.9%
COC(=O)c1cc2c(n1S(=O)(=O)c1ccc(C)cc1)C(=O)C(=O)c1[nH]cc(C(=O)OCc3ccccc3)c1-2 | 0.82µM* | 9.2µM* | -84.9* | 1.64µM* | 3.66µM*
COc1ccccc1-n1cc(CN2CCCC(CO)(Cc3cccc(Cl)c3)C2)cn1 (stereo unspecified) | u | 0.0% | 0.0 | 23.1µM* | -1.9%
COc1ccc(C2=NN(C(=O)c3ccccc3)C(c3ccc(OC)c(OC)c3)C2)cc1OC (stereo unspecified) | -26.1% | 0.0% | u | 4.0% | -6.2%
CCc1cccc(N2C(=O)CS(=O)(=O)C23C(=O)N(Cc2ccc(F)cc2)c2ccc(C)cc23)c1 (stereo unspecified) | u | x | x | 23.1µM* | x
CCc1ccc(C(O)c2ncc(-c3cccc(F)c3)[nH]2)cc1 (stereo unspecified) | u | -24.8% | -3.0 | u | -15.8%
COc1ccc(S(=O)(=O)NCc2ccc(C(=O)N3CCc4ccccc4C3)cc2)cc1 | 23.1µM* | 4.5% | -2.4 | 23.1µM* | -1.0%
Cc1cccc(NC2=C(Cl)C(=O)OC2OC(=O)c2ccco2)c1 (stereo unspecified) | 20.6µM* | u | -20.1 | 20.6µM* | -8.7%
O=[N+]([O-])c1ccc(N2CCN(c3ccccc3)CC2)cc1 | -19.5% | -1.2% | u | -17.5% | 8.2%
CCc1ccc(NC(=O)NCCCN2CCCC2=O)cc1 | -9.2% | 10.1% | 0.0 | 15.2% | 12.2%
CCCN1C2CCCC1CC(NC(=O)c1ccc(OC)cc1)C2 (stereo unspecified) | -3.6% | 11.5% | -10.6 | 13.8% | 7.1%
COc1cc(NC(=S)NC(=O)c2cc(C)cc(C)c2)ccc1NC(=O)c1cccs1 | u | 21.7% | -18.5 | u | 2.5%
